# From the supplement of paper PMC8728848
# The sample as a whole holds a higher share of the strongest signals than the screen did.
# B1: CGL3 (Coprinopsis cinerea) (protein)
# chain: MGHHHHHHHHSGFHILRLESTVDLSEPLKDNGIIVFQSDKLDLEPSPNLGPTGIDNTNVNLINAKGDVLLHIGIRRRENAFVFNSIPYGESRGPEERIPLEGTFGDRRDPSITVFDHPDRYQIMIDYKTVYYYKKRLEGRCEKVSYKINEGQTPPFSDVLGVTVLYFANVMPRAN
# B2: FBG2 (Homo sapiens), Q9NRD1 (protein)
# chain: MDAPHSKAALDSINELPENILLELFTHVPARQLLLNCRLVCSLWRDLIDLMTLWKRKCLREGFITKDWDQPVADWKIFYFLRSLHRNLLRNPCAEEDMFAWQIDFNGGDRWKVESLPGAHGTDFPDPKVKKYFVTSYEMCLKSQLVDLVAEGYWEELLDTFRPDIVVKDWFAARADCGCTYQLKVQLASADYFVLASFEPPPVTIQQWNNATWTEVSYTFSDYPRGVRYILFQHGGRDTQYWAGWYGPRVTNSSIVVSPKMTRNQASSEAQPGQKHGQEEAAQSPYRAVVQIFPPPVTIQQWNNATWTEVSYTFSDYPRGVRYILFQHGGRDTQYWAGWYGPRVTNSSIVVSPKMTRNQASSEAQPGQKHGQEEAAQSPYRAVVQI
# How the values were obtained:
# Assay in all cases: glycan array binding signal (z-score within array); higher = stronger binding
# Settings in all cases: glycan notation: IUPAC condensed, linker removed
# [1] = biological target: Fuc(a1-2)[GalNAc(a1-4)]Gal(b1-4)GlcNAc
# In short: (§1)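 Glycan array binding is given as a within-array Z-score, which can be read as non-binding when negative. The arrays, 3228 of them, came from the Consortium for Functional Glycomics database and were retained only where the protein sequence was available. Z-scores were averaged across arrays of the same protein sequence at different concentrations or buffers and across linkers.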
# Gal(a1-4)Gal(b1-4)GlcNAc = biological target: Gal(a1-4)Gal(b1-4)GlcNAc
# In short: as §1
# [2] = biological target: Gal(b1-3)GlcNAc(b1-3)Gal(b1-4)Glc
# In short: as §1
# [3] = biological target: Gal(b1-4)GlcNAc(b1-3)GalNAc
# In short: as §1
# [4] = biological target: Gal(b1-4)GlcNAc(b1-6)[Gal(b1-3)]GalNAc
# In short: as §1
# Gal3S(b1-4)Glc = biological target: Gal3S(b1-4)Glc
# In short: as §1
# GalNAc(b1-4)GlcNAc = biological target: GalNAc(b1-4)GlcNAc
# In short: as §1
# [5] = biological target: GlcNAc(b1-2)Gal(b1-3)GalNAc
# In short: as §1
# [6] = biological target: GlcNAc(b1-4)GlcNAc(b1-4)GlcNAc
# In short: as §1
# [7] = biological target: Neu5Ac(a2-3)Gal(b1-3)[Neu5Ac(a2-3)Gal(b1-4)]GlcNAc
# In short: as §1
# [8] = biological target: Neu5Ac(a2-6)Gal(b1-4)GlcNAc(b1-3)Gal(b1-4)GlcNAc
# In short: as §1
# [9] = biological target: Neu5Ac(a2-8)Neu5Ac(a2-3)[GalNAc(b1-4)]Gal(b1-4)Glc
# In short: as §1
# [10] = biological target: Neu5Gc(a2-3)Gal(b1-3)GlcNAc
# In short: as §1
# [11] = biological target: Fuc(a1-3)[Gal(b1-4)]GlcNAc
# In short: as §1
# [12] = biological target: Fuc(a1-3)[Gal3S(b1-4)]GlcNAc
# In short: as §1
# Gal(a1-2)Gal = biological target: Gal(a1-2)Gal
# In short: as §1
# Gal(b1-2)Gal = biological target: Gal(b1-2)Gal
# In short: as §1
# [13] = biological target: Gal3S(b1-3)[Fuc(a1-4)]GlcNAc
# In short: as §1
# Glc(b1-4)Glc = biological target: Glc(b1-4)Glc
# In short: as §1
# [14] = biological target: GlcNAc(a1-6)Gal(b1-4)GlcNAc
# In short: as §1
# GlcNAc(b1-3)GalNAc = biological target: GlcNAc(b1-3)GalNAc
# In short: as §1
# [15] = biological target: GlcNAc(b1-4)[GlcNAc(b1-6)]GalNAc
# In short: as §1
# [16] = biological target: Man(a1-2)Man(a1-2)Man(a1-3)[Man(a1-2)Man(a1-3)[Man(a1-2)Man(a1-6)]Man(a1-6)]Man(b1-4)GlcNAc(b1-4)GlcNAc
# In short: as §1
# [17] = biological target: Man(a1-2)Man(a1-2)Man(a1-3)[Man(a1-2)Man(a1-6)[Man(a1-3)]Man(a1-6)]Man(b1-4)GlcNAc(b1-4)GlcNAc
# In short: as §1
# [18] = biological target: Man(a1-2)Man(a1-3)[Man(a1-6)]Man(a1-6)[Man(a1-2)Man(a1-3)]Man(b1-4)GlcNAc(b1-4)GlcNAc
# In short: as §1
# [19] = biological target: Man(a1-3)[Man(a1-6)]Man(a1-6)[Man(a1-3)]Man(b1-4)GlcNAc(b1-4)GlcNAc
# In short: as §1
# [20] = biological target: Man(a1-3)[Man(a1-6)]Man(b1-4)GlcNAc(b1-4)GlcNAc
# In short: as §1
# [21] = biological target: Neu5Ac(a2-3)Gal(b1-3)[Fuc(a1-4)]GlcNAc
# In short: as §1
# [22] = biological target: Neu5Ac(a2-3)[GalNAc(b1-4)]Gal(b1-4)Glc
# In short: as §1
# [23] = biological target: Neu5Ac(a2-6)GalNAc(b1-4)GlcNAc
# In short: as §1
Binder,glycan array binding signal (z-score) [1],glycan array binding signal (z-score) (Gal(a1-4)Gal(b1-4)GlcNAc),glycan array binding signal (z-score) [2],glycan array binding signal (z-score) [3],glycan array binding signal (z-score) [4],glycan array binding signal (z-score) (Gal3S(b1-4)Glc),glycan array binding signal (z-score) (GalNAc(b1-4)GlcNAc),glycan array binding signal (z-score) [5],glycan array binding signal (z-score) [6],glycan array binding signal (z-score) [7],glycan array binding signal (z-score) [8],glycan array binding signal (z-score) [9],glycan array binding signal (z-score) [10],glycan array binding signal (z-score) [11],glycan array binding signal (z-score) [12],glycan array binding signal (z-score) (Gal(a1-2)Gal),glycan array binding signal (z-score) (Gal(b1-2)Gal),glycan array binding signal (z-score) [13],glycan array binding signal (z-score) (Glc(b1-4)Glc),glycan array binding signal (z-score) [14],glycan array binding signal (z-score) (GlcNAc(b1-3)GalNAc),glycan array binding signal (z-score) [15],glycan array binding signal (z-score) [16],glycan array binding signal (z-score) [17],glycan array binding signal (z-score) [18],glycan array binding signal (z-score) [19],glycan array binding signal (z-score) [20],glycan array binding signal (z-score) [21],glycan array binding signal (z-score) [22],glycan array binding signal (z-score) [23]
B1,-0.216,-0.049,2.51,-0.201,-0.193,0.022,6.64,-0.197,8.4,-0.222,-0.21,-0.128,-0.191,,,,,,,,,,,,,,,,,
B2,,,,,,,,,,,,-0.018,,-0.537,-0.236,-0.526,-0.363,1.01,-0.116,-0.895,-0.923,-0.787,3.27,3.69,3.61,4.08,3.91,-0.752,-0.116,-0.582
